This is part of a sample that, as a whole, favours compounds with a hit. Of some 79,000 tested, about 15% had one in any assay. Values without a mark were called inactive. Activity calls are given as the source filed them. No stated cut-off is given here; in the data, active means growth inhibition above about 70%; inactive means the rest.

The record followed here is PubChem BioAssay (NCI).

A short description of experiment [1]: NCI Yeast Anticancer Drug Screen. Data for the rad50 strain (AID 155).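 Further: 0% = growth of vehicle-only cultures of the same strain.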 To be noted: S. cerevisiae rad50 strain growth inhibition; at 50.0 µM; stronger effect = higher value. The procedure, abridged:
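DNA repair mutant yeast, compound exposure, growth read-out; inhibition is taken relative to vehicle.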

A short description of experiment [2]: NCI Yeast Anticancer Drug Screen. Data for the mec2-1 strain (AID 157). Particulars: S. cerevisiae mec2-1 strain, at 50.0 µM, stronger effect = higher value. An outline of the steps: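 mec2-1 yeast strain, carrying an alteration in DNA damage repair or cell cycle control, was exposed to compounds; growth inhibition was measured relative to vehicle-treated controls.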

A short description of experiment [3]: NCI Yeast Anticancer Drug Screen. Data for the sgs1 mgt1 strain (AID 161).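 Further: 0% = growth of cultures given vehicle only.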 Particulars: S. cerevisiae sgs1 mgt1 strain, at 50.0 µM, stronger effect = higher value. The procedure, abridged:
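Growth of a repair-deficient yeast mutant was monitored after compound treatment and expressed as inhibition relative to vehicle-treated cultures.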

Experiment [4] is described as follows: NCI Yeast Anticancer Drug Screen. Data for the cln2 rad14 strain (AID 165).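 Further: 0% = growth equal to vehicle treated cultures.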 To be noted: S. cerevisiae cln2 rad14 strain, at 50.0 µM, stronger effect = higher value. An outline of the steps:
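Yeast carrying cln2 and rad14 alterations (cell cycle control and DNA damage repair) were exposed to compounds. Growth inhibition was measured against vehicle-treated controls.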

Experiment [5] can be described thus: NCI Yeast Anticancer Drug Screen. Data for the bub3 strain (AID 167). Particulars: S. cerevisiae bub3 mutant strain, at 50.0 µM, stronger effect = higher value. An outline of the steps: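 In this screen, a yeast mutant lacking normal mitotic checkpoint function is challenged with compound. Relative growth versus vehicle gives the inhibition value.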
A short description of experiment [6]: NCI Yeast Anticancer Drug Screen. Data for the mlh1 rad18 strain (AID 175). Particulars: S. cerevisiae mlh1 rad18 strain growth inhibition; at 50.0 µM; stronger effect = higher value. An outline of the steps: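 Growth inhibition of the yeast strain was measured after compound exposure and expressed relative to vehicle-treated controls. The strain carries defined defects in DNA damage repair.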

In the case of `CN(C=O)c1ccc(C(=O)O)cc1`, the growth inhibition is 4.35% in experiment [1]; 11.9% in experiment [2]; -6.25% in experiment [3]; 2% in experiment [4]; 17.6% in experiment [5]; 10.6% in experiment [6].

Take `COc1ccc(C2S/C(=C\c3cccc(O)c3)C(=O)N2NC(=O)Cc2ccccc2)cc1` (stereo unspecified): the growth inhibition in experiment [1] was -15.3%; in experiment [2], -34.5%; in experiment [3], -6.2%; in experiment [4], -46.5%; in experiment [5] it was -1.2%; in experiment [6] it was 10.9%.

Consider `COc1ccc(-c2cc(=O)c3ccc(O)cc3o2)c(OC)c1OC`, for which the growth inhibition in experiment [1] was -4.7%; in experiment [2] it was -10.4%; in experiment [3] it was -8.35%; in experiment [4] it was 6.65%; in experiment [5], -2.65%; in experiment [6], -1.75%.

As to `COC(=O)/C(=C\Nc1cccc(C)n1)S(=O)(=O)c1ccc(C)cc1`, the growth inhibition was -33.9% in experiment [1]; -1.55% in experiment [2]; 18.5% in experiment [3]; -21.5% in experiment [4]; 7.3% in experiment [5]; 12.8% in experiment [6].

Regarding `C/C(CC(O)(C(F)(F)Cl)C(F)(F)Cl)=N\NC(N)=S`, the growth inhibition in experiment [1] is 29.9%; in experiment [2], -3.05%; in experiment [3], 0.1%; in experiment [4] it was 20.1%; in experiment [5], -0.55%; in experiment [6] it was 25.2%.

As to `O=C(CNOCc1ccccc1)OCc1ccccc1`, the growth inhibition was 25.5% in experiment [1]; 16.1% in experiment [2]; 2.65% in experiment [3]; -6.8% in experiment [4]; 3.45% in experiment [5]; 19.4% in experiment [6].

On to `C=CCOc1ccc(C2C(C(=O)OC)C(=O)CC(O)(c3ccccc3)C2C(=O)OC)cc1OC` (stereo unspecified), for which the growth inhibition is -63.2% in experiment [1]; -24.6% in experiment [2]; -14.9% in experiment [3]; -13.2% in experiment [4]; -0.9% in experiment [5]; -19.7% in experiment [6].

In the case of `CN(C)c1ccc(/C=C2\CCc3ccccc3C2=O)cc1Br`, the growth inhibition in experiment [1] was 5.6%; in experiment [2], -12.1%; in experiment [3] it was -13.9%; in experiment [4] it was -9.05%; in experiment [5] it was 3.95%; in experiment [6], -26.6%.

`CCCCC(=O)CCCC`: the growth inhibition in experiment [1] is 3.55%; in experiment [2], -14%; in experiment [3], -5.1%; in experiment [4] it was -3.3%; in experiment [5], -4.95%; in experiment [6], 4.35%.

As for `N/N=C1/C=Cc2cccc3cccc1c23`, the growth inhibition was 19.3% in experiment [1]; -37.2% in experiment [2]; 15.3% in experiment [3]; 30.2% in experiment [4]; 16.2% in experiment [5]; 38.4% in experiment [6].

As for `O=C(NNCCO)C(O)C(O)C(O)C(O)CO` (stereo unspecified), the growth inhibition in experiment [1] was -31.4%; in experiment [2] it was 7.15%; in experiment [3] it was 2.95%; in experiment [4], 5.25%; in experiment [5] it was -4.7%; in experiment [6], 13.2%.

On to `O=C(CCCCCCCCC(=O)NC1CCCCC1)NC1CCCCC1`, for which the growth inhibition in experiment [1] was -13.2%; in experiment [2], -26.5%; in experiment [3] it was -21.6%; in experiment [4], -20.8%; in experiment [5], -19%; in experiment [6], -5.4%.

As to `CC1=CC(=O)Nc2ccccc2S1`, the growth inhibition in experiment [1] was 43.2%; in experiment [2] it was 29.2%; in experiment [3], 59.2%; in experiment [4], 17%; in experiment [5], 56%; in experiment [6], 23.6%.

Regarding `Nc1cc([N+](=O)[O-])cc(S(=O)(=O)O)c1O`, the growth inhibition in experiment [1] was -5.15%; in experiment [2], -2.95%; in experiment [3], -14.2%; in experiment [4], -65.8%; in experiment [5], 7.45%; in experiment [6], -26%.

Take `Cc1ccc(/C=C2\N=C(N3CCCC(CO)C3)NC2=O)cc1` (stereo unspecified): the growth inhibition was 18.6% in experiment [1]; -1.55% in experiment [2]; -18.3% in experiment [3]; -1.15% in experiment [4]; 1.3% in experiment [5]; -44% in experiment [6].

With `CC(C)(C)OC(=O)N/N=C(/N)Cc1ccc(Cl)cc1`, the growth inhibition was -4.05% in experiment [1]; 19.4% in experiment [2]; -6.2% in experiment [3]; -13.9% in experiment [4]; -14.2% in experiment [5]; 6.4% in experiment [6].

For the compound `O=Cc1ccccc1CCn1c(=O)c2cc3c(=O)n(CCc4ccccc4C=O)c(=O)c3cc2c1=O`, the growth inhibition was 33.7% in experiment [1]; 18.9% in experiment [2]; 11.8% in experiment [3]; -11.8% in experiment [4]; -4.35% in experiment [5]; 18.8% in experiment [6].

Consider `O=C1c2cc(Cl)ccc2-c2cc(Cl)c(Cl)cc21`, for which the growth inhibition in experiment [1] was -0.8%; in experiment [2], -2.05%; in experiment [3], 10.4%; in experiment [4], -29.9%; in experiment [5] it was -3.45%; in experiment [6], 26.6%.

Regarding `N#Cc1cccc(/C=C\C(=O)c2ccccc2)c1`, the growth inhibition in experiment [1] is 22.9%; in experiment [2] it was 8.65%; in experiment [3] it was 5.4%; in experiment [4], 17.3%; in experiment [5], 61%; in experiment [6], 13.9%.

Take `CNC(=O)OCc1c(COC(=O)NC)c(-c2ccccc2)n(-c2ccccc2)c1C`: the growth inhibition is 24.4% in experiment [1]; 27.8% in experiment [2]; 44.8% in experiment [3]; 37.9% in experiment [4]; 22.9% in experiment [5]; 88.1% (active) in experiment [6].

As to `CCCCCCOC(=O)c1ccccn1`, the growth inhibition in experiment [1] was -5.85%; in experiment [2], 1.7%; in experiment [3], 0.15%; in experiment [4], -91.6%; in experiment [5], 17.6%; in experiment [6], -26.6%.
